MITF TRPM1 HTS – increases MITF-driven TRPM1 promoter luciferase signal | SK-MEL-5 TRPM1-promoter luciferase, 24 h; % of positive control, neutral wells = 0 | activation, % at 12.5 µM | hit rate 0.75% among 300,000;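 active = mean activation of at least 80% with every replicate also reaching 80%; inconclusive = mean reaches 80% but some replicate falls short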;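 also: 0% = neutral control wells and 100% = parthenolide positive control wells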
esBAF inh – inhibitors of esBAF chromatin remodeling in mouse ES cells | Bmi1-luciferase knock-in reporter, 24 h; 100% = twice the neutral-well signal | reporter increase, % at 12.5 µM | hit rate 2% among 350,000; in the data active = activation above about 40%; inconclusive = no clear call, values can overlap the other calls;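 also: 0% = median of the plate's neutral control wells and 100% = double that signal; a rise in the Bmi1 reporter signal indicates esBAF inhibition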
rRNA inh HTS – selective bacterial rRNA inhibition in E. coli | AID 720706 | GFP signal change (wild-type ribosome), % (no concentration beside the values) | E. coli WT GFP vs humanized-ribosome RFP mutants, fluorescence, 24 h; active compounds read low; DMSO median 0, no signal -100 | hit rate 1.6% among 350,000;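 active = significant combined selectivity score with lowered wild-type GFP, culture density cut under 30%, mutant RFP and density less affected; inactive = any of these conditions unmet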
Wnt act – Wnt/beta-catenin pathway activation; Wnt/beta-catenin reporter cell assay, activator, plate reader; activation, % at 9.35 µM; hit rate 1.2% among 300,000; AID 743398; in the data active = activation above about 30%, passing the limit was not always enough; inconclusive = no clear call, values can overlap the other calls;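 also: 0% = neutral control wells and 100% = positive control wells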
AF4-AF9 inh – blocks AF4 peptide binding to human AF9 | P42568 | AlphaScreen, biotin-AF4 peptide binding to FLAG-AF9 | inhibition, % at 10 µM | hit rate 0.47% among 350,000 | AID 651704;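 active = every replicate reaching a set inhibition limit, whatever the replicate mean, cut at about 25% in these data; inconclusive = mean inhibition reaches that limit but some replicates miss it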;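 also: 0% = plate neutral control median and 100% = total signal loss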
Target sequence (P42568 whole entry, looked up): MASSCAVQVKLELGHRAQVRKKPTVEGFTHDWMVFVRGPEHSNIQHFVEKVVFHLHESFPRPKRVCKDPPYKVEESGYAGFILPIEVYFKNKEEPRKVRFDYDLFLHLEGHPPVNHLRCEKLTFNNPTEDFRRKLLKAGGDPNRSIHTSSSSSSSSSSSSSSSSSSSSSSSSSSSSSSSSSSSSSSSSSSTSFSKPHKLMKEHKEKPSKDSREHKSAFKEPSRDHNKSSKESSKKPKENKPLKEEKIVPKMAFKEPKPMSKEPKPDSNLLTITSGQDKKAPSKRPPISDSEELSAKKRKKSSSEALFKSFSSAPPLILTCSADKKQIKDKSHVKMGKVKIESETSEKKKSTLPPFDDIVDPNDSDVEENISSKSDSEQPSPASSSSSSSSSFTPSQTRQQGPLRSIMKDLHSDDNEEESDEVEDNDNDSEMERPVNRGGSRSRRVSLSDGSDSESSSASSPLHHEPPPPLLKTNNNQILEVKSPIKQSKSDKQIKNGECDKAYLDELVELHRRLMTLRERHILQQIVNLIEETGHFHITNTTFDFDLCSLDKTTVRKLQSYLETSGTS
HepG2 cytotox – HepG2 cell cytotoxicity. shares compounds with rRNA inh HTS. HepG2 viability, ATP luminescence, 72 h. activity change, negative = cytotoxicity, unspecified at 26 µM. 30 tested, under 10 active. AID 743480;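 active = compounds whose fitted half-maximal signal-loss concentration is at most twice their highest valid dose; inconclusive = flat curve with 30 to 70% signal loss, or poor fit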
AID977621 – wild-type E. coli growth inhibition versus H69 humanized strain – H69 mutant RFP, wild-type GFP, cherry-pick, dose response. activity change, negative = inhibition at 50 µM. fluorescence, 24 h. AID 977621. shares compounds with rRNA inh HTS. 1,900 tested, under 10 active;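 active = Wild-type ribosome reporter drop at least double the humanized mutant ribosome reporter drop, growth loss under a set limit; inconclusive = no clear call, values can overlap the other calls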;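 also: wild-type GFP and H69 mutant RFP strains grown together 50/50 in each well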
AID977628 – E. coli growth inhibition, wild-type GFP versus h24 humanized RFP strain, dose response, h24 mutant RFP vs wild-type GFP, cherry-pick; shares compounds with rRNA inh HTS; E. coli WT GFP strain growth, fluorescence, 24 h; activity change, negative = inhibition at 50 µM; 1,900 tested, under 10 active; AID 977628;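 active = compound lowering the normal-ribosome reporter at least twice as much as the humanized-ribosome reporter, growth loss under a set limit; inconclusive = no clear call, values can overlap the other calls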;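 also: wild-type GFP and h24 humanized RFP strains co-cultured 1 to 1 per well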
Numbers without * were called inactive. Compounds with a hit are over-represented: about 3.7% of the library has one in this group of screens.

Results for CC(CNC(=O)CCS(=O)(=O)c1cc2c(cc1Cl)NC(=O)CO2)c1ccccc1 (stereo not given) ?
MITF TRPM1 HTS: -6.8; esBAF inh: -4.1; rRNA inh HTS: 2.4; Wnt act: -0.3; AF4-AF9 inh: -1.3

What do the screens show for `Cc1ccc(N2CCN(C(=O)c3cc(COc4c(C)cccc4C)on3)CC2)c(C)c1`?
MITF TRPM1 HTS: 4.9; esBAF inh: -0.2; rRNA inh HTS: 2.6; Wnt act: 1.0; AF4-AF9 inh: -2.9

How did Cc1cc(OCC(=O)N(Cc2ccco2)C2CCS(=O)(=O)C2)ccc1Cl (stereo not given) do in these assays?
esBAF inh: -5.2; rRNA inh HTS: -18.9*; Wnt act: 19.2; AID977621: inconclusive

What do the screens show for `CCOc1ccc2oc(-c3ccccc3)c(C(=O)N(C)C)c2c1`?
MITF TRPM1 HTS: -6.7; esBAF inh: 6.3; rRNA inh HTS: -25.5*; Wnt act: -0.5; AF4-AF9 inh: -16.1; AID977621: -0.573; AID977628: -8.54

Results for COc1ccc(N2CCN(C(=O)Cn3cncn3)CC2)cc1 ?
MITF TRPM1 HTS: 4.8; esBAF inh: -2.8; rRNA inh HTS: 5.7; Wnt act: -0.6; AF4-AF9 inh: 6.0

Results for COc1ccc2[nH]c3c(=O)n(CCCCC(=O)NCCC(C)C)c(=S)[nH]c3c2c1 ?
MITF TRPM1 HTS: -5.2; rRNA inh HTS: -24.9*; Wnt act: -1.7; AF4-AF9 inh: -0.1; HepG2 cytotox: 11

How did O=C(/C=C/NNC(=O)c1ccccc1)c1ccccc1 do in these assays?
MITF TRPM1 HTS: 7.8; esBAF inh: 16.2

Results for O=c1[nH]c(C2CCCN(S(=O)(=O)c3ccccc3Cl)C2)nc2c1nnn2Cc1ccc2c(c1)OCCO2 (stereo not given) ?
MITF TRPM1 HTS: -3.6; esBAF inh: -1.3; rRNA inh HTS: -17.6*; Wnt act: -1.3; AF4-AF9 inh: -2.7; AID977621: -8.77

How did CC(NC(=O)COC(=O)CNC(=O)C1CCCCC1)c1ccccc1 (stereo not given) do in these assays?
MITF TRPM1 HTS: 5.9; esBAF inh: 0.8; Wnt act: 0.0; AF4-AF9 inh: -3.7

Results for Nc1c(Cl)cc(C2=NCCn3nc4ccccc4c32)cc1Cl ?
MITF TRPM1 HTS: -28.8; esBAF inh: -1.1; rRNA inh HTS: -19.9*; Wnt act: -11.5; AF4-AF9 inh: 13.7; AID977621: -11.2

What do the screens show for `CCn1c(COc2cccc(OC)c2)nnc1SCC(=O)Nc1cc(OC)ccc1OC`?
MITF TRPM1 HTS: -4.3; esBAF inh: 1.5; rRNA inh HTS: -22.6*; Wnt act: -1.7; AID977621: -3.6; AID977628: -9.23

What do the screens show for `COc1ccc(/C=C/C(=O)NCCCNC(=O)/C=C/c2ccc(OC)c(OC)c2)cc1OC`?
MITF TRPM1 HTS: -2.8; esBAF inh: -7.5; rRNA inh HTS: -11.4; Wnt act: -0.1; AF4-AF9 inh: -0.4

Results for COc1cc(CO)ccc1Oc1nc2ccccc2n2cnnc12 ?
MITF TRPM1 HTS: -0.1; esBAF inh: 4.3; rRNA inh HTS: 18.6; Wnt act: -1.1; AF4-AF9 inh: 3.3

How did Cc1noc(C)c1NC(=O)Nc1ccc2c(c1)C(=O)N([C@@H](C)CO)C[C@@H](C)[C@@H](CN(C)C(=O)Nc1ccc3c(c1)OCO3)OCCCC[C@@H](C)O2 do in these assays?
esBAF inh: -1.3; rRNA inh HTS: -1.3; AF4-AF9 inh: 6.4; AID977621: -0.24; AID977628: inconclusive

How did Cc1ccccc1OCc1nc2ccccc2n1C do in these assays?
MITF TRPM1 HTS: 60.7; esBAF inh: inconclusive; rRNA inh HTS: -27.2*; Wnt act: 19.0; AF4-AF9 inh: -2.0; AID977628: -0.211

Results for CC(C)c1ccc(NCCC(=O)c2cccs2)cc1 ?
MITF TRPM1 HTS: 44.5

How did CC[n+]1c(C)cc2c(sc3ccccc32)c1C do in these assays?
MITF TRPM1 HTS: -3.4; rRNA inh HTS: -22.1*; Wnt act: -0.7; AF4-AF9 inh: -3.1; AID977621: -8.38; AID977628: -10.4

How did CSCCCN1CCC(n2nccc2NC(=O)CCCc2ccccc2)CC1 do in these assays?
MITF TRPM1 HTS: 6.2; esBAF inh: 1.1; rRNA inh HTS: 8.3; Wnt act: -1.0; AF4-AF9 inh: 1.8

How did Cc1ccc(-n2cc(CNCCN3CCOC3=O)c(-c3ccc(F)cc3)n2)cc1 do in these assays?
MITF TRPM1 HTS: 10.4; esBAF inh: 4.4; rRNA inh HTS: -18.3*; Wnt act: -0.1; AF4-AF9 inh: 1.4; AID977621: -14.4; AID977628: inconclusive

What do the screens show for `C[C@H](CO)N1C[C@H](C)[C@H](CN(C)C(=O)CCCN(C)C)OCCCC[C@H](C)Oc2ccc(NC(=O)Nc3cccc4ccccc34)cc2C1=O`?
esBAF inh: -3.5; rRNA inh HTS: -0.7; AF4-AF9 inh: 12.8; AID977621: -7.21; AID977628: inconclusive

What do the screens show for `CSc1cccc(NC(=O)CCc2ccccc2)c1`?
MITF TRPM1 HTS: 5.9; esBAF inh: 9.0; rRNA inh HTS: -29.2*; Wnt act: -0.1; AF4-AF9 inh: -0.3; AID977621: 0.123; AID977628: -5.17

Results for Cc1ccc(CC(=O)Nc2ccc([N+](=O)[O-])cc2C)cc1 ?
MITF TRPM1 HTS: -5.4; rRNA inh HTS: -2.0; AF4-AF9 inh: -7.4

Results for C=CCN1C(=O)C2C(C(=O)NC3CCCC3)C3(C)C=CC2(O3)C1C(=O)NC1CCCC1 (stereo not given) ?
MITF TRPM1 HTS: 25.3; esBAF inh: 8.2; rRNA inh HTS: 4.5; Wnt act: 3.2; AF4-AF9 inh: -7.5

What do the screens show for `O=[N+]([O-])c1ccc(NCCNCCOc2nonc2-c2ccccc2)c([N+](=O)[O-])c1`?
MITF TRPM1 HTS: 2.1; esBAF inh: -3.8; rRNA inh HTS: -21.0*; Wnt act: -0.5; AF4-AF9 inh: 3.0; AID977621: 5.63; AID977628: -0.84

Results for COc1ccc(OC)c(NC(=O)COC(=O)C2CCN(C(=O)c3ccc(Cl)cc3)CC2)c1 ?
MITF TRPM1 HTS: 6.2; rRNA inh HTS: -26.6*; Wnt act: -0.9; AF4-AF9 inh: 4.0; AID977621: -7.74

What do the screens show for `COc1ccccc1CN1[C@H](CO)[C@@H](c2ccccc2)C12CN(C(=O)c1ccccn1)C2`?
rRNA inh HTS: -1.9; AF4-AF9 inh: -0.9

How did C[C@@H]1CN([C@H](C)CO)C(=O)Cc2cc(N(C)C)ccc2O[C@H]1CN(C)Cc1ccc(Cl)c(Cl)c1 do in these assays?
esBAF inh: -1.0; rRNA inh HTS: -7.9
